ERp5 inh – inhibitors of ERp5-driven insulin aggregation, primary screen, biochemical, turbidity, absorbance 650 nm, single point | 90 min | inhibition, % at 9.99 µM | Protein disulfide-isomerase A6 (Homo sapiens), Q15084 | actives 0.05% (n = 350,000);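 active = mean replicate inhibition above about 25%, with every replicate also reaching it, limit read from the data, passing the limit was not always enough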
HDAC3 inhib – HDAC3 deacetylase inhibitors, primary screen, biochemical, fluorescence, cell-free homogeneous; recombinant HDAC3, fluorogenic peptide/trypsin coupled; AID 2718, 2010; inhibition, % at 8.3 µM; actives 0.15% (n = 320,000); Histone deacetylase 3 (Homo sapiens), O15379; in the data active = inhibition above about 26%, passing the limit was not always enough
PDI inh – inhibitors of human PDI, primary screen, biochemical, turbidity, single point, plate reader | actives 0.052% (n = 350,000) | PDI insulin aggregation turbidity, A650, 90 min | inhibition, % at 10 µM;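 active = mean inhibition across replicates of 30% or more, whatever share of single replicates reach that level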
Target sequence (P07237 whole entry, looked up): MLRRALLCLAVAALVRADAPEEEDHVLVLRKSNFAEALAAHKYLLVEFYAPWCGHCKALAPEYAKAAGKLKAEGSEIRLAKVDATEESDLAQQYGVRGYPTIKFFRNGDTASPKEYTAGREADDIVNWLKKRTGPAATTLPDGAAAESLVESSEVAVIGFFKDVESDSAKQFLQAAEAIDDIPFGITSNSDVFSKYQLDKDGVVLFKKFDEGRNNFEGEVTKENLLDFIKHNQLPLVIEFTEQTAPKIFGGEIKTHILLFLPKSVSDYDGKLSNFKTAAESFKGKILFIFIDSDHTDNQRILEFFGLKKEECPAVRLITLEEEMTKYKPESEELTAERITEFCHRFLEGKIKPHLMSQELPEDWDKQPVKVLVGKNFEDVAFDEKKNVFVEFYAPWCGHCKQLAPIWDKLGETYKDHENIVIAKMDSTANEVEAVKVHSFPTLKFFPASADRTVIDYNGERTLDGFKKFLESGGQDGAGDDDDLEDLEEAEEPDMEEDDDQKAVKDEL
ERAP1 inh – human ERAP1 aminopeptidase inhibitors, primary screen, biochemical, single point, plate reader; recombinant ERAP1, Leu-AMC fluorescence, 60 min; actives 0.15% (n = 340,000); inhibition, % at 10.7 µM; Endoplasmic reticulum aminopeptidase 1 (Homo sapiens), Q9NZ08; AID 652197, 2013;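 active = mean replicate inhibition of at least 30%, or all replicates individually reaching that 30% level; inactive = mean below 30% and not every replicate reaching it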;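 note: 0% = neutral control wells and 100% = L-leucinethiol positive control wells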
SIRT5 inh – SIRT5 desuccinylase inhibitors, primary screen, biochemical, fluorescence imaging, single point, set 5 | NAD-dependent protein deacylase sirtuin-5, mitochondrial (Homo sapiens), Q9NXA8 | Purified SirT5, succinyl-peptide AMC, trypsin-coupled fluorescence | inhibition, % at 15 µM | actives 1.1% (n = 330,000) | AID 652115, 2013; in the data active = inhibition above about 15%
An asterisk follows results filed as active; nt = no result shown; ! = not active in a repeat. This excerpt belongs to a sample that is enriched for hits.

SMILES | ERp5 inh | HDAC3 inhib | PDI inh | ERAP1 inh | SIRT5 inh
COc1ccc(-c2ccc(NCCN3CCOCC3)nn2)cc1OC | 0.9 | 1.3 | 11.4 | 1.8 | 15.6*
C[C@@H]1CCCCO[C@@H](CN(C)C)[C@H](C)CN([C@@H](C)CO)C(=O)c2cc(NC(=O)CCC(F)(F)F)ccc2O1 | -2.8 | nt | nt | 2.1 | 17.2*
O=C(C[C@H]1C[C@@H]2c3cc(NC(=O)Nc4ccc(C(F)(F)F)cc4)ccc3O[C@@H]2[C@@H](CO)O1)NCc1ccc2c(c1)OCO2 | -2.1 | nt | nt | -0.5 | 24.8*
CC1(C)Oc2ccc3ccc(=O)oc3c2-c2cnoc21 | 0.5 | 6.0 | nt | 56.5* | nt
CCCCN(C)C(=O)c1nc2ccccn2c1CN1CCN(C/C=C/c2ccccc2)CC1 | 2.9 | -4.0 | 16.0 | -5.9 | -1.8
C[C@H]1CCCCO[C@H](CN(C)C(=O)Nc2ccc(C(F)(F)F)cc2)[C@@H](C)CN([C@@H](C)CO)C(=O)c2cc(NC(=O)Nc3ccc(F)cc3)ccc2O1 | -0.3 | nt | nt | 3.1 | 16.8*
COc1cccc(/C=C2\SC(=S)N(CC(=O)N(C)C3CCS(=O)(=O)C3)C2=O)c1 (stereo not drawn) | 8.3 | -1.1 | 1.8 | 3.6 | 1.4
CN1CCN(Cc2nc3ccccc3c(=O)n2Cc2nc(-c3cccc([N+](=O)[O-])c3)cs2)CC1 | -1.2 | nt | 14.4 | 3.0 | 4.2
CN1CCN(C(=O)C[C@@H]2C[C@@H]3c4cc(NC(=O)Nc5ccc(F)cc5)ccc4O[C@@H]3[C@@H](CO)O2)CC1 | 4.9 | nt | nt | 2.7 | 1.3
O=C(CCCN1C(=O)c2ccccc2C1=O)NCCCN1CCOCC1 | nt | -3.0 | -1.6 | nt | nt
NC(N)=N/N=C/c1ccccc1Cl | -8.0 | nt | -4.7 | -4.6 | 18.1*
C[C@H]1CN([C@@H](C)CO)S(=O)(=O)c2ccc(C3=CCCCC3)cc2O[C@@H]1CN(C)C(=O)Cc1ccccc1 | 8.5 | nt | nt | -0.1 | 15.4*
CC(C)C#Cc1ccc([C@@H]2[C@H](CO)N3C(=O)CN(C(=O)NC4CCCC4)C[C@@H]23)cc1 | 5.3 | nt | nt | -0.8 | 25.2*
CC1=Nc2cc(C(=O)O)ccc2Sc2ccc(Br)cc21 | 13.0 | 9.4 | 8.5 | -1.3 | 23.4*
CN(Cc1c(C(=O)N/N=C/c2ccccc2)nnn1-c1nonc1N)c1ccccc1 | -6.6 | 5.7 | -1.5 | -2.4 | 0.8
Cc1noc(C)c1NC(=O)N(C)C[C@H]1OCCCC[C@H](C)Oc2ccc(NC(=O)Nc3ccc(F)cc3)cc2C(=O)N([C@@H](C)CO)C[C@@H]1C | -4.2 | nt | nt | 2.0 | -2.0
CCNC(=O)[C@H]1[C@H](CO)[C@H]2Cn3c(ccc(-c4ccccc4F)c3=O)[C@H]2N1C | -0.5 | nt | nt | 0.9 | -7.5
CCOC(=O)/C(C#N)=C/c1cc2ccccc2nc1N1CCCCC1 | 2.8 | -2.0 | -3.4 | 3.8 | 111.9*
C[C@@H]1CN([C@H](C)CO)S(=O)(=O)c2ccc(C#Cc3ccc(F)cc3)cc2O[C@@H]1CN(C)CC1CC1 | 7.1 | nt | nt | 7.6 | 9.7
COc1ccc(C(=O)Nc2ccc3c(c2)C(=O)N(C)C[C@@H](OC)[C@@H](C)CN[C@H](C)CO3)cc1 | -2.1 | nt | nt | 4.9 | -2.9
O=C(C[C@@H]1CC[C@H](NC(=O)c2cccc(F)c2)[C@H](CO)O1)NCc1ccc(Oc2ccccc2)cc1 | 4.4 | nt | nt | 1.0 | -2.1
C[C@H](CO)N1C[C@H](C)[C@@H](CN(C)C)Oc2ccc(NC(=O)NC3CCCCC3)cc2CC1=O | 0.0 | nt | nt | 1.5 | -1.4
C[C@@H]1CN([C@@H](C)CO)C(=O)c2cc(NC(=O)C3CCCCC3)ccc2O[C@@H]1CN(C)C(=O)Nc1ccc(F)cc1 | -0.7 | nt | nt | -0.5 | -1.0
COc1ccc(NC(=S)Nc2cccc(C(C)=O)c2)cc1OC | 0.9 | -1.7 | 0.9 | 5.8 | -0.2
CO[C@@H]1CN(C)C(=O)c2cc(NS(=O)(=O)c3ccccc3)ccc2OC[C@@H](C)N(Cc2ccccn2)C[C@H]1C | 0.4 | nt | nt | 0.9 | 2.6
SMILES | ERp5 inh | HDAC3 inhib | PDI inh | ERAP1 inh | SIRT5 inh
C[C@@H]1CCCCO[C@H](CN(C)S(=O)(=O)c2ccccc2)[C@H](C)CN([C@H](C)CO)C(=O)c2cc(NC(=O)C3CCCCC3)ccc2O1 | 2.0 | nt | nt | 1.5 | 4.8
Cc1ccc(-c2ccc(C3[C@@H]4CN(C(=O)Nc5ccc(C(F)(F)F)cc5)C[C@H]3N4)cc2)cc1 (stereo partly drawn) | 17.3 | nt | nt | -5.6 | -4.6
C[C@@H]1CN([C@H](C)CO)C(=O)c2cc(NC(=O)NC3CCCCC3)ccc2O[C@@H](C)CCCCO[C@@H]1CN(C)C(=O)Nc1ccc(F)cc1 | -6.1 | nt | nt | 3.6 | 3.7
COc1cccc(NC(=O)N(C)C[C@H]2Oc3cc(-c4ccccc4F)ccc3S(=O)(=O)N([C@@H](C)CO)C[C@H]2C)c1 | 4.5 | nt | nt | 4.7 | 19.3*
COc1cc(/C=C(/C#N)C(=O)NCCCc2ccccc2)ccc1OCC(=O)O | 0.7 | 1.1 | -3.8 | 35.3* | nt
C[C@@H]1CN([C@H](C)CO)C(=O)c2c(c3ccccc3n2C)-c2ccccc2CO[C@H]1CN(C)Cc1ccc(Cl)c(Cl)c1 | 2.5 | nt | nt | 2.7 | -1.8
CCOc1cc(C(=O)OC(C(=O)NC(=O)NC)c2ccccc2)ccc1OCC(=O)N1CCOCC1 (stereo not drawn) | -3.8 | 26.6* | 7.7 | -1.0 | -0.3
C[C@@H]1CN([C@H](C)CO)C(=O)c2cc(NC(=O)c3ccncc3)ccc2O[C@@H](C)CCCCO[C@H]1CN(C)C(=O)Nc1ccc(C(F)(F)F)cc1 | 3.6 | nt | nt | 0.6 | 8.0
CN(Cc1cnccn1)Cc1nc(Cc2cccc(F)c2)no1 | -4.8 | 3.7 | -0.5 | -4.2 | -2.2
C[C@@H]1CCCCO[C@H](CN(C)S(=O)(=O)c2ccc(Cl)cc2)[C@H](C)CN([C@@H](C)CO)C(=O)c2cc(NS(=O)(=O)c3ccccc3)ccc2O1 | 13.5 | nt | nt | -1.6 | 15.5*
